Results: PubChem BioAssay (EPA / NIEHS)
Results filed as inconclusive are left out. Active and inactive are the calls of the source. How the source made its calls, unless noted: active means hit-call score of the fitted dose curve at least 0.9, where 1 is the maximum; inactive means score below 0.9.

How the values were obtained:
[1] = CCTE_Mundy_HCI_Cortical_Synap_Neur_Matur_NeuriteLength: CCTE's Synaptogenesis and Neurite Maturation Assay in rat cortical cells for Neurite Length, Mundy Lab (AID 2284214)
Summary of the method: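 Rat primary cortical cultures, AraC added DIV 5, dosed DIV 7 through DIV 12 […]. Fixed, MAP2/synaptophysin immunostained with Hoechst; neurite length by high-content imaging, fitted in positive direction versus DMSO.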

[2] = CCTE_Mundy_HCI_Cortical_Synap_Neur_Matur_NeuriteSpotCountPerNeuron: CCTE's Synaptogenesis and Neurite Maturation Assay in rat cortical cells for Neurite Spot Count per Neuron Count, Mundy Lab (AID 2284215)
Summary of the method: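 Developing rat cortical neurons, with glia suppressed by AraC, are exposed to chemicals from DIV 7 to DIV 12. Automated fluorescence imaging of MAP2-labelled neurites and synaptophysin puncta yields a count per neuron, normalised against DMSO wells.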

[3] = CCTE_Mundy_HCI_Cortical_Synap_Neur_Matur_SynapseCount: CCTE's Synaptogenesis and Neurite Maturation Assay in rat cortical cells for Synapse Count, Mundy Lab (AID 2284218)
Summary of the method: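 Rat primary cortical cultures, AraC at DIV 5, chemical dosing DIV 7 to DIV 12 (288.33 h). Fixed cells stained for MAP2, synaptophysin and Hoechst; synapses per neuron counted by high-content imaging, loss of signal versus DMSO.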

[4] = CCTE_Mundy_HCI_Cortical_Synap_Neur_Matur_CellBodySpotCount: CCTE's Synaptogenesis and Neurite Maturation Assay in rat cortical cells for Cell Body Spot Count, Mundy Lab (AID 2284223)
Summary of the method: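 Chemicals were applied to AraC-treated rat primary cortical cells at DIV 7 and measured at DIV 12. Fixed cells were labelled for MAP2, synaptophysin and nuclei, and high-content imaging gave cell body synaptophysin spot counts per neuron relative to DMSO.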

[5] = CCTE_Mundy_HCI_hNP1_Pro_ResponderAvgInten: CCTE's Proliferation Assay in human neuroprogenitor cells, Mundy Lab (AID 2284224; active means hit-call score of the fitted dose curve at least 0.9, where 1 is the maximum)
Summary of the method: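 Proliferation was scored as BrdU labelling intensity in human neural progenitors derived from WA09 embryonic cells, measured 26.25 hours after chemical dosing. Activity was fitted relative to DMSO.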

[6] = UKN2_HCS_IMR90_cell_viability: Viability Assessment in the University of Konstanz (UKN) Leist Lab Neural Crest Cell Migration Assay in human induced IMR90 Pluripotent Stem Cells (UKN2) (AID 2284233);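 further: viability of neural crest cells differentiated from IMR90 iPSC measured by calcein-AM fluorescence imaging; cells exposed to compound for 24 h after a 24 h migration phase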
Summary of the method: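 Human IMR90-derived neural crest cells were allowed to migrate for 24 h into a cell-free zone, then exposed to test chemicals for 24 h. Calcein-AM and Hoechst staining with high-content imaging gave viability, analysed against DMSO baseline.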

[7] = CCTE_Mundy_HCI_Cortical_NOG_NeuronCount: CCTE's Neurite Outgrowth Assay in rat cortical cells for Neuron Count, Mundy Lab (AID 2284236; active means hit-call score of the fitted dose curve at least 0.9, where 1 is the maximum;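 further: neurons counted by imaging betaIII-tubulin and Hoechst stained cortical cells; cells exposed to compound for about 48 hours before fixation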)
Summary of the method: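 Read-out: neuron number by high-content imaging of betaIII-tubulin (Alexa Fluor-488) and Hoechst-labelled rat primary cortical cells.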

[8] = CCTE_Mundy_HCI_Cortical_NOG_BPCount: CCTE's Neurite Outgrowth Assay in rat cortical cells for Branch Point Count, Mundy Lab (AID 2284237)
Summary of the method: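 Measured 50.33 h after dosing, this morphology endpoint uses rat primary cortical cultures labelled for betaIII-tubulin. Branch points are quantified by high-content imaging, with DMSO as negative control and baseline.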

[9] = CCTE_Mundy_HCI_hNP1_Casp3_7: CCTE's Caspase-Glo 3/7 Assay in human neuroprogenitor cells for Apoptosis, Mundy Lab (AID 2284240)
Summary of the method: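 Apoptosis is scored by activated caspase-3/7 luminescence in WA09-derived neural progenitor cells, measured 26.5 h after chemical dosing. Values represent gain of signal relative to DMSO vehicle.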

[10] = CCTE_Mundy_HCI_hNP1_CellTiter: CCTE's Cell Titer-Glo 2 Assay in human neuroprogenitor cells for Viability, Mundy Lab (AID 2284241; active means hit-call score of the fitted dose curve at least 0.9, where 1 is the maximum)
Summary of the method: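 Human neural progenitor cells (hNP1, WA09-derived) were plated on poly-L-ornithine/laminin and grown 40 to 44 hours at 37 °C, 5% CO2 before chemical addition. Twenty-four hours later, ATP was measured by CellTiter-Glo luminescence; loss of signal versus DMSO indicates reduced viability.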

[11] = CCTE_Mundy_HCI_Cortical_Synap_Neur_Matur_NeuronCount: CCTE's Synaptogenesis and Neurite Maturation Assay in rat cortical cells for Neuron Count, Mundy Lab (AID 2284242; active means hit-call score of the fitted dose curve at least 0.9, where 1 is the maximum)
Summary of the method: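 Rat primary cortical cells, AraC added at DIV 5, dosed with media change from DIV 7 to DIV 12. Fixed, Hoechst-stained and immunolabelled for MAP2 and synaptophysin; neuron number counted by high-content imaging, loss fitted versus DMSO.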

[12] = IUF_NPC2c_oligodendrocyte_migration_120hr: Leibniz Research Institute for Environmental Medicine (IUF) 120-hour Neural Progenitor Cell Migration Assay for Oligodendrocyte Migration (NPC2c) (AID 2284297);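 further: O4-positive oligodendrocyte migration distance divided by radial glia migration distance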
Summary of the method: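 Using fetal brain neural progenitor spheres differentiating in N2 medium at 37C, compounds were present for 120 h. Oligodendrocyte migration distance, normalized to radial glia migration, was measured from imaged O4 staining.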

[13] = IUF_NPC2a_radial_glia_migration_120hr: Leibniz Research Institute for Environmental Medicine (IUF) 120-hour Neural Progenitor Cell Migration Assay for Radial Glia Migration (NPC2a) (AID 2284298)
Summary of the method: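 Exposure of 0.3 mm primary hNPC spheres runs day 0 to 120 h with a half-volume medium change at day 3. Fixed cells get Hoechst staining; high-content analysis of nuclear positions yields radial glia migration distance per well, compared against DMSO controls.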

[14] = IUF_NPC2b_neuronal_migration_120hr: Leibniz Research Institute for Environmental Medicine (IUF) 120-hour Neural Progenitor Cell Migration Assay for Neuron Migration (NPC2b) (AID 2284300)
Summary of the method: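 Fetal human NPC spheres migrate on PDL/laminin during 120 h compound treatment; neuronal migration distance, glia-normalized, scored versus DMSO control.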

[15] = IUF_NPC3_neuronal_differentiation_120hr: Leibniz Research Institute for Environmental Medicine (IUF) 120-hour Neuronal Differentiation Assay (NPC3) (AID 2284301)
Summary of the method: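 Single 0.3 mm neurospheres from human fetal cortex were plated in differentiation medium containing test compound. Medium was half-replaced on day 3. After 120 h cells were fixed, immunostained and imaged, and neuronal fraction was scored against DMSO control.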

[16] = IUF_NPC4_neurite_length_120hr: Leibniz Research Institute for Environmental Medicine (IUF) 120-hour Neuronal Morphology Assay for Neurite Length (NPC4) (AID 2284302)
Summary of the method: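 Read-out is mean neurite length in µm of TUBB3-positive neurons, skeletonized from high-content fluorescence images after 120 h. Single 0.3 mm primary human neural progenitor spheres differentiated on poly-D-lysine/laminin under continuous compound exposure; DMSO was baseline.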

[17] = IUF_NPC4_neurite_area_120hr: Leibniz Research Institute for Environmental Medicine (IUF) 120-hour Neuronal Morphology Assay for Neurite Area (NPC4) (AID 2284305; active means hit-call score of the fitted dose curve at least 0.9, where 1 is the maximum)
Summary of the method: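 Neurite area is read out as the mean pixel area, excluding nuclei, of skeletonized TUBB3-positive neurons imaged after 120 h. Primary human neural progenitor spheres differentiated on poly-D-lysine/laminin with compound present from day 0. Activity was referenced to DMSO controls.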

[18] = IUF_NPC2-5_cytotoxicity_72hr: Cytotoxicity Assessment at 72 hours in the Leibniz Research Institute for Environmental Medicine (IUF) Neural Progenitor Cell Migration and Differentiation Assay for Cytotoxicity (NPC2-5) (AID 2284306; active means hit-call score of the fitted dose curve at least 0.9, where 1 is the maximum;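 further: LDH release into supernatant measured by resorufin fluorescence marking membrane damage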)
Summary of the method: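 Membrane integrity loss was scored from fluorescence (RFU) of resorufin generated by LDH in culture supernatant, 72 h after dosing. Differentiating human progenitor spheres received seven serial compound concentrations alongside a solvent control.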

[19] = IUF_NPC2-5_cytotoxicity_120hr: Cytotoxicity Assessment at 120 hours in the Leibniz Research Institute for Environmental Medicine (IUF) Neural Progenitor Cell Migration and Differentiation Assay (NPC2-5) (AID 2284307; active means hit-call score of the fitted dose curve at least 0.9, where 1 is the maximum)
Summary of the method: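 Membrane-integrity loss is quantified by LDH in supernatant after five days of exposure of migrating, differentiating human fetal NPC spheres; seven serially diluted concentrations are tested with DMSO kept at or below 0.1%.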

[20] = IUF_NPC2-5_cell_number_120hr: Cell Number Assessment at 120 hours in the Leibniz Research Institute for Environmental Medicine (IUF) Neural Progenitor Cell Migration and Differentiation Assay (NPC2-5) (AID 2284308);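 further: count of Hoechst-stained nuclei in migration zone around plated human neural progenitor spheres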
Summary of the method: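 Seven-point serial dilutions plus solvent control were applied to plated 0.3 mm hNPC spheres at differentiation start, with medium half-replaced at day 3. Nuclei positive for Hoechst in the migration zone were enumerated at 120 h.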

[21] = IUF_NPC2-5_viability_120hr: Viability Assessment at 120 hours in the Leibniz Research Institute for Environmental Medicine (IUF) Neural Progenitor Cell Migration and Differentiation Assay (NPC2-5) (AID 2284312)
Summary of the method: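 Alamar blue resorufin fluorescence read after 5 days of differentiation, with compound present from day 0 and replenished at day 3. Primary hNPC spheres on laminin-coated plates, 37C; seven concentrations plus solvent control, fitted against DMSO.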

[22] = CCTE_Mundy_HCI_iCellGluta_NOG_NeuriteLength: CCTE's Neurite Outgrowth Assay in iCellGluta cells for Neurite Length, Mundy Lab (AID 2284318; active means hit-call score of the fitted dose curve at least 0.9, where 1 is the maximum)
Summary of the method: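 Automated high-content imaging of betaIII-tubulin (Alexa Fluor-488) and Hoechst-stained cells gave neurite length, normalized to the DMSO baseline.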

[23] = IUF_NPC1_cytotoxicity_72hr: Cytotoxicity Assessment at 72 hours in the Leibniz Research Institute for Environmental Medicine (IUF) Neural Progenitor Cell Proliferation Assay (NPC1) (AID 2284332; active means hit-call score of the fitted dose curve at least 0.9, where 1 is the maximum;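 further: rising LDH signal means more cytotoxicity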)
Summary of the method: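 Human fetal neural progenitor spheres (0.3 mm) in EGF/FGF proliferation medium, 37C, exposed 72 h without renewal. LDH release in supernatant read by resorufin fluorescence; gain of signal scored relative to dynamic range.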

[24] = CCTE_Mundy_HCI_iCellGluta_NOG_NeuronCount: CCTE's Neurite Outgrowth Assay in iCellGluta cells for Neuron Count, Mundy Lab (AID 2284340; active means hit-call score of the fitted dose curve at least 0.9, where 1 is the maximum;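 further: cells fixed about 48 h after compound addition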)
Summary of the method: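 Neuron count read by automated high-content imaging of Hoechst 33342 and betaIII-tubulin/Alexa Fluor-488 labelling in human iPSC glutamatergic neurons. Activity fitted relative to DMSO.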

[25] = CCTE_Mundy_HCI_iCellGluta_NOG_NeuriteCount: CCTE's Neurite Outgrowth Assay in iCellGluta cells for Neurite Count, Mundy Lab (AID 2284342; active means hit-call score of the fitted dose curve at least 0.9, where 1 is the maximum;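 further: chemical exposure about 48 hours starting 2 hours after plating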)

Measured: outcome

CC(C)O
inactive: all assays above
